Measured values: publication PMC10668032, “Altered binding affinity of SIX1-Q177R correlates with enhanced WNT5A and WNT pathway effector expression in Wilms tumor”
In all, about 33,000 sequences were measured (“e-score”: median about -0.053, highest 2% from about 0.38 on). Only a selection was taken, and the highest values are over-represented in it overall.

target: T1, SIX1 homeodomain (reference allele) (human, UniProt Q15475 108-198); experiment: universal protein binding microarray; Universal all-10-mer PBM (8x60K, AMADID 030236), 300 nM GST-tagged protein, Alexa Fluor 488 anti-GST; buffer, salt, pH and temperature not stated (as in Berger); high values mean tight binding; conditions: protein: ivt; tags: N-terminal GST; dsDNA, one strand shown
T1 sequence: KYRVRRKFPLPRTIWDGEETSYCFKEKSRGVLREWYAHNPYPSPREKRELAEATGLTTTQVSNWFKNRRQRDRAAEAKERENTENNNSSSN
In short: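 Binding was expressed as 8-mer E-scores calculated with the Universal PBM Analysis Suite. The GST-tagged homeodomains, made by in vitro transcription/translation, were applied in duplicate at 300 nM final concentration to universal 'all 10-mer' protein binding microarrays (8×60K format).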

Sequence	binding signal [E-score]
GAACACCC	0.205 ± 0.0407
CATCATAC	0.151 ± 0.0343
CGTCGATC	0.157 ± 0.105
CAGGATAC	0.365 ± 0.0177
TCACCTGA	0.165 ± 0.00229
ATCCCAGC	0.221 ± 0.0257
GATAATGC	0.16 ± 0.00226
GCTAATAC	0.244 ± 0.0389
GCGCGATA	0.379 ± 0.0395
GATCTGGC	0.295 ± 0.0253
AGGCATAT	0.308 ± 0.0386
ATACACAA	0.232 ± 0.0214
ATCCGCCC	0.373 ± 0.0127
ATACGTAC	0.336 ± 0.0217
GATATGGA	0.423 ± 0.00533
GACAATCC	0.18 ± 0.0145
GCTATCAA	0.312 ± 0.0869
GAGCAATA	0.151 ± 0.0211
AGACACCC	0.335 ± 0.0199
ATATCTCA	0.391 ± 0.0526
CACTGAGA	0.188 ± 0.00306
ATATTATA	0.333 ± 0.0863
CATGAAAG	0.157 ± 0.0184
GATCAGGA	0.339 ± 0.0411
AATACTGT	0.183 ± 0.00786

Sequence	binding signal [E-score]
GCTATACC	0.284 ± 0.0448
CTATCTCA	0.256 ± 0.0685
CGGTTATC	0.309 ± 0.0176
CGGGTATC	0.487 ± 0.00716
ATCCCCAC	0.347 ± 0.0302
GATCTAGA	0.252 ± 0.0586
AGATCCTA	0.2149 ± 0.00162
CCGATGCG	0.215 ± 0.071
AGGGATCC	0.386 ± 0.0382
AAGTATAA	0.184 ± 0.123
ATCATGTG	0.328 ± 0.0175
CCGGTAGA	0.151 ± 0.0265
GGATCTAA	0.285 ± 0.00708
AGTGATCA	0.313 ± 0.0131
GTGTAGTA	0.185 ± 0.0109
CGCGATCC	0.391 ± 0.0245
AAACCCGG	0.163 ± 0.0401
AGGTTTAT	0.199 ± 0.0561
AAGATCGC	0.211 ± 0.00754
CGATATAC	0.405 ± 0.0197
ATCATTTG	0.244 ± 0.0909
ATCGCCCC	0.253 ± 0.0184
GGTGATAC	0.4856 ± 0.00178
GTCTGGTA	0.151 ± 0.048
CACACCAC	0.206 ± 0.0597

Sequence	binding signal [E-score]
GATCAGCC	0.293 ± 0.0341
ATCCACGG	0.187 ± 0.0301
AATACTGC	0.162 ± 0.0355
CCTATCTC	0.227 ± 0.035
ATCCCGCG	0.323 ± 0.0328
AGCGATAC	0.453 ± 0.01
ATATCGCA	0.42 ± 0.0293
CTTGGATC	0.295 ± 0.0145
AGGATCAC	0.435 ± 0.0114
GGGTATAC	0.416 ± 0.0059
ATCTCTCA	0.252 ± 0.0252
ATACGACG	0.191 ± 0.00652
GATCGCCA	0.211 ± 0.0516
ACTTGATA	0.374 ± 0.0379
ATCAAGGG	0.258 ± 0.0527
AGGTGTCC	0.274 ± 0.042
ATACACTG	0.338 ± 0.00871
ACCGATCC	0.382 ± 0.0237
ACATATCC	0.381 ± 0.0241
ACACCAGC	0.211 ± 0.0357
TATCCAAA	0.297 ± 0.0104
ACGACACC	0.432 ± 0.024
GTATTAAA	0.246 ± 0.142
ATCCCCAT	0.295 ± 0.0355
AGGATATC	0.466 ± 0.0183

Sequence	binding signal [E-score]
GATCACGA	0.273 ± 0.0518
ATCTGCCC	0.182 ± 0.0131
ATCAATTA	0.229 ± 0.0261
GAGTATAC	0.262 ± 0.0252
ATCTGATA	0.446 ± 0.0144
TATCTACA	0.167 ± 0.0212
GTCTCGTA	0.172 ± 0.0154
ACCCATAT	0.3794 ± 0.00238
ATACACAC	0.249 ± 0.0542
TACATCCA	0.156 ± 0.0562
TATCAGCA	0.327 ± 0.0344
ATGTATAG	0.217 ± 0.0184
AGTGATAC	0.489 ± 0.00626
GTATTCTA	0.191 ± 0.00249
CTTCGATA	0.342 ± 0.0398
GATGATCA	0.315 ± 0.00602
ATCCGGAT	0.446 ± 0.0263
AATATCCA	0.2955 ± 0.00224
ATGGTATA	0.336 ± 0.0339
ATAAATAC	0.163 ± 0.0133
GGGGTATA	0.441 ± 0.0155
CCTTGATC	0.243 ± 0.0361
ATCGGGTA	0.337 ± 0.0486
GCGACACC	0.412 ± 0.0314
ATAGTATG	0.258 ± 0.00892

Sequence	binding signal [E-score]
TACCAGTA	0.201 ± 0.0209
GGTTTCGA	0.172 ± 0.0592
CGTATTTA	0.169 ± 0.0073
CGGATACC	0.476 ± 0.00619
CCTGAGAC	0.168 ± 0.0173
GATCGAGA	0.295 ± 0.041
TCAGATAA	0.21 ± 0.0582
ACGATCTC	0.189 ± 0.0362
AAGTATAC	0.338 ± 0.0623
CCATTATA	0.177 ± 0.0248
GTATGAGA	0.167 ± 0.0275
GATAGGCC	0.209 ± 0.0213
GTATCGTA	0.4227 ± 0.00184
CCCTATCA	0.429 ± 0.0145
TAGTGATA	0.415 ± 0.0394
AAGACACC	0.347 ± 0.0269
GGATTACA	0.18 ± 0.0206
GTATAGTA	0.285 ± 0.0663
CCATATCA	0.472 ± 0.0124
CTGACACC	0.468 ± 0.0134
ACTATCTG	0.178 ± 0.0443
AACGGGTA	0.159 ± 0.0738
AGACCCGG	0.214 ± 0.0594
ACGGTGAT	0.181 ± 0.00713
GGATCAAC	0.39 ± 0.0049

Sequence	binding signal [E-score]
ATAACCCC	0.251 ± 0.0341
ATACCTCA	0.352 ± 0.0542
CCATATTA	0.265 ± 0.0697
GTATAACA	0.238 ± 0.00858
CCAACACC	0.291 ± 0.0364
TAGATGGA	0.289 ± 0.00593
ATCGATGG	0.185 ± 0.0344
GATTGAGA	0.151 ± 0.0232
ATATGGGG	0.4 ± 0.0352
CTATCAGA	0.271 ± 0.0216
CAGATCCC	0.295 ± 0.0571
GATCACAC	0.351 ± 0.0284
CTATCAAG	0.155 ± 0.0723
AAGGGTAA	0.173 ± 0.0225
AGGATCCC	0.379 ± 0.00668
GACATATA	0.226 ± 0.0783
ATGACACG	0.289 ± 0.0161
ATCTCACC	0.335 ± 0.0374
GGCGGGGA	0.174 ± 0.14
ATACGCAG	0.314 ± 0.0177
ATGCAGTG	0.153 ± 0.121
ATCTACCG	0.23245 ± 0.00017
GATATCCA	0.452 ± 0.0127
AGGGATGA	0.176 ± 0.025
CTCTATCC	0.216 ± 0.0113

Sequence	binding signal [E-score]
AATATGCG	0.171 ± 0.0476
ATCCATCG	0.246 ± 0.0374
ACACCGAC	0.256 ± 0.0314
TACGCATA	0.197 ± 0.0197
ACCATGAT	0.269 ± 0.0126
AATATCAC	0.38 ± 0.0781
GATTATGA	0.205 ± 0.0352
AATACATC	0.204 ± 0.0447
ACCAGGGT	0.189 ± 0.0407
AGCGGATA	0.364 ± 0.0328
ATCCTCGG	0.23 ± 0.0328
CAATATCA	0.306 ± 0.111
GCATATTA	0.249 ± 0.0567
CCAGATCG	0.292 ± 0.0492
AGCGTATA	0.233 ± 0.0627
TATACCAA	0.347 ± 0.016
GACACCCA	0.396 ± 0.0322
GGTTCATA	0.154 ± 0.00678
ATCACTTA	0.273 ± 0.0813
ACACCCAC	0.221 ± 0.0764
GTATGACA	0.153 ± 0.0497
CATCGAAG	0.178 ± 0.0656
CCGGGTGA	0.201 ± 0.0475
GGTCTCAC	0.203 ± 0.0591
GACTATAC	0.237 ± 0.00521

Sequence	binding signal [E-score]
AACCGAGA	0.162 ± 0.046
AATATATC	0.343 ± 0.0593
AGGTGTTA	0.203 ± 0.0687
ATCCGTCG	0.239 ± 0.00454
AGGAATCC	0.197 ± 0.00841
TACGTATA	0.272 ± 0.0445
CGGGATAG	0.268 ± 0.0112
CAAATATC	0.21 ± 0.0519
TAGGCGAA	0.164 ± 0.00529
ATATGAAT	0.19 ± 0.0448
AGGGATAC	0.4148 ± 0.000559
CCCTTCGG	0.2259 ± 0.00107
ATCCCGTA	0.342 ± 0.0301
ATGGGATC	0.368 ± 0.0389
ATAGCCGG	0.22519 ± 0.00017
TAATCTCA	0.186 ± 0.0184
ATCGGCAT	0.205 ± 0.0425
AATCCGGA	0.276 ± 0.0325
TAGCGATA	0.3796 ± 0.0024
ACACCCCA	0.365 ± 0.0445
AGATCAGG	0.284 ± 0.0116
ACTATACG	0.247 ± 0.0175
AGCGTATC	0.411 ± 0.0267
GATACGCC	0.4525 ± 0.00258
AGTATATA	0.306 ± 0.0599

Sequence	binding signal [E-score]
ATAGGGAT	0.395 ± 0.00975
TATATATA	0.344 ± 0.0349
ATCGGAAA	0.159 ± 0.00362
ATGTATTA	0.241 ± 0.0485
ATACCTAC	0.385 ± 0.0317
AATGTGAT	0.178 ± 0.0316
ACCTATCA	0.336 ± 0.0088
ATCATTAC	0.295 ± 0.0265
AGGGATTG	0.203 ± 0.0478
TATCTGCA	0.284 ± 0.0307
CTATACCC	0.369 ± 0.00624
AGACACCT	0.287 ± 0.0126
CTGCTATA	0.194 ± 0.0359
CATTGATA	0.391 ± 0.0167
ATTATAAT	0.151 ± 0.0936
CACCTATC	0.266 ± 0.0455
GTCGTATA	0.186 ± 0.0245
ACATTATC	0.165 ± 0.0505
CTATATCC	0.366 ± 0.00388
